Several values for one entry are separate records, joined by “and”; a condition that tells them apart may be missing. Equal values may be shown once. This is part of a sample that, as a whole, favours compounds with a hit. Of some 83,000 tested, about 20% had one in any assay.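 Testing used 96-well plates and a 48-hour single-concentration exposure. Example: -40 means 40% of the starting cells died.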 Activity calls are given as the source filed them. How the source made its calls: active means growth percent below 10; inactive means the rest.
Tests used:
Test in all cases: NCI-60 one-dose screen, 48 h (100 = growth as untreated, 0 = no growth, -100 = all killed)
NCI-H23 lung = conditions: 10 µM unless noted
NCI-H226 lung = conditions: 10 µM unless noted
NCI-H322M lung = conditions: 10 µM unless noted
HOP-62 NSCLC = conditions: 10 µM unless noted
NCI-H460 lung = conditions: 10 µM unless noted
HOP-92 NSCLC = conditions: 10 µM
NCI-H522 lung = conditions: 10 µM
A549/ATCC NSCLC = conditions: 10 µM unless noted
786-0 renal = conditions: 10 µM unless noted
COLO 205 colon = conditions: 10 µM unless noted
DU-145 prostate = conditions: 10 µM unless noted
K-562 leukemia = conditions: 10 µM unless noted
MALME-3M melanoma = conditions: 10 µM unless noted
MDA-MB-231 breast = conditions: 10 µM unless noted
RXF 393 renal = conditions: 10 µM unless noted
SF-268 CNS = conditions: 10 µM unless noted
SF-295 CNS = conditions: 10 µM unless noted
SF-539 CNS = conditions: 10 µM unless noted
UACC-257 melanoma = conditions: 10 µM unless noted
M14 melanoma = conditions: 10 µM unless noted

Measured: growth

c1ccc2c(c1)OC1OC2Oc2ccccc21
inactive: NCI-H23 lung 98.3% | NCI-H226 lung 94.3% | NCI-H322M lung 104% | HOP-62 NSCLC 98.8% | NCI-H460 lung 99.4% | HOP-92 NSCLC 101% | NCI-H522 lung 87% | A549/ATCC NSCLC 96.9% | 786-0 renal 100% | COLO 205 colon 107% | DU-145 prostate 113% | K-562 leukemia 96.1% | MALME-3M melanoma 113% | MDA-MB-231 breast 114% | RXF 393 renal 97.1% | SF-268 CNS 99.3% | SF-295 CNS 115% | SF-539 CNS 106% | UACC-257 melanoma 101%

COc1cc(C(O)C2C(=O)OCC2C2(c3ccc4c(c3)OCO4)SCCCS2)cc(OC)c1OC (stereo not given)
inactive: NCI-H23 lung 93.8% | NCI-H226 lung 100% | NCI-H322M lung 104% | HOP-62 NSCLC 101% | NCI-H460 lung 107% | HOP-92 NSCLC 77.8% | NCI-H522 lung 86.5% | 786-0 renal 103% | COLO 205 colon 94.2% | DU-145 prostate 103% | K-562 leukemia 97.7% | MALME-3M melanoma 91.1% | MDA-MB-231 breast 95.3% | RXF 393 renal 101% | SF-268 CNS 94.3% | SF-295 CNS 92.9% | SF-539 CNS 102% | UACC-257 melanoma 104% | M14 melanoma 96.8%

O=C(CO)C(O)C(O)C(O)C(O)CO (stereo not given)
inactive: NCI-H23 lung 104% and 102% | NCI-H226 lung 96.2% and 101% | NCI-H322M lung 107% and 105% | HOP-62 NSCLC 105% | NCI-H460 lung 109% and 108% | HOP-92 NSCLC 116% and 105% | NCI-H522 lung 102% and 108% | 786-0 renal 105% | COLO 205 colon 107% and 103% | DU-145 prostate 110% and 109% | K-562 leukemia 108% and 117% | MALME-3M melanoma 109% and 117% | RXF 393 renal 119% and 117% | SF-268 CNS 102% and 104% | SF-295 CNS 105% and 102% | SF-539 CNS 107% and 96.5% | UACC-257 melanoma 93.9% and 95.8% | M14 melanoma 103% and 96.2%

NC1CCC(C(=O)O)CC1 (stereo not given)
inactive: NCI-H23 lung 111% and 108% | NCI-H226 lung 104% and 99.6% | NCI-H322M lung 117% and 105% | HOP-62 NSCLC 100% and 91.2% | NCI-H460 lung 98.9% and 104% | NCI-H522 lung 97.4% and 96% | A549/ATCC NSCLC 107% and 108% | 786-0 renal 102% and 103% | COLO 205 colon 105% and 107% | DU-145 prostate 108% and 115% | K-562 leukemia 107% and 109% | MALME-3M melanoma 115% and 106% | MDA-MB-231 breast 97.3% and 113% | RXF 393 renal 112% and 106% | SF-268 CNS 105% | SF-295 CNS 106% and 110% | SF-539 CNS 98.9% and 102% | UACC-257 melanoma 107% and 113% | M14 melanoma 96.5% and 99.3%

Brc1ccc(SSc2ccc(Br)cc2)cc1
inactive: NCI-H23 lung 72.5% | NCI-H226 lung 93.7% | NCI-H322M lung 91.8% | HOP-62 NSCLC 75.3% | NCI-H460 lung 68.1% | HOP-92 NSCLC 98.4% | NCI-H522 lung 85.2% | A549/ATCC NSCLC 66.7% | 786-0 renal 59% | COLO 205 colon 90.6% | DU-145 prostate 93.6% | K-562 leukemia 89.9% | MALME-3M melanoma 74.8% | RXF 393 renal 74.6% | SF-268 CNS 58.9% | SF-295 CNS 52.2% | SF-539 CNS 56.1% | UACC-257 melanoma 97.7% | M14 melanoma 68.7%

c1ccc(CNCCNCc2ccccc2)cc1
inactive: NCI-H23 lung 117% | NCI-H226 lung 90.4% | NCI-H322M lung 106% | HOP-62 NSCLC 98.8% | NCI-H460 lung 104% | NCI-H522 lung 106% | A549/ATCC NSCLC 101% | 786-0 renal 107% | COLO 205 colon 109% | DU-145 prostate 114% | K-562 leukemia 98.1% | MALME-3M melanoma 109% | MDA-MB-231 breast 118% | RXF 393 renal 104% | SF-268 CNS 120% | SF-295 CNS 90.8% | SF-539 CNS 101% | UACC-257 melanoma 117% | M14 melanoma 111%

Cc1ccc(=O)[nH]n1
inactive: NCI-H23 lung 97.8% and 98.7% | NCI-H226 lung 102% and 100% | NCI-H322M lung 104% and 103% | HOP-62 NSCLC 110% and 91.9% | NCI-H460 lung 105% and 107% | NCI-H522 lung 108% and 96.2% | A549/ATCC NSCLC 102% and 91.4% | 786-0 renal 111% | COLO 205 colon 111% and 115% | DU-145 prostate 101% and 116% | K-562 leukemia 99.7% and 97.2% | MALME-3M melanoma 112% and 106% | MDA-MB-231 breast 118% | RXF 393 renal 105% | SF-268 CNS 99.4% and 103% | SF-295 CNS 113% and 101% | SF-539 CNS 110% and 109% | UACC-257 melanoma 101% and 94.1% | M14 melanoma 111% and 110%

CCCCOc1ccc(Nc2cc(Cl)ccc2C(=O)O)cn1
inactive: NCI-H23 lung 103% and 92.9% | NCI-H226 lung 109% and 97.5% | NCI-H322M lung 110% and 105% | HOP-62 NSCLC 88.4% and 90% | NCI-H460 lung 104% and 99% | NCI-H522 lung 46.4% and 98.2% | A549/ATCC NSCLC 96.5% and 98.1% | 786-0 renal 92% | COLO 205 colon 119% and 103% | DU-145 prostate 120% and 121% | K-562 leukemia 107% and 108% | MALME-3M melanoma 140% and 121% | MDA-MB-231 breast 113% and 111% | RXF 393 renal 130% and 104% | SF-268 CNS 111% and 107% | SF-295 CNS 108% and 109% | SF-539 CNS 99.1% and 97.7% | UACC-257 melanoma 111% and 98.2% | M14 melanoma 101% and 107%

CC1CCC2(OC1)OC1CC3C4CC=C5CC(O)CCC5(C)C4CCC3(C)C1C2C (stereo not given)
inactive: NCI-H23 lung 104% | NCI-H226 lung 92.2% | NCI-H322M lung 113% | HOP-62 NSCLC 66.6% | NCI-H460 lung 103% | HOP-92 NSCLC 26.6% | NCI-H522 lung 103% | COLO 205 colon 111% | DU-145 prostate 107% | K-562 leukemia 97.3% | MALME-3M melanoma 120% | MDA-MB-231 breast 100% | SF-268 CNS 89.6% | SF-295 CNS 119% | SF-539 CNS 91.2% | M14 melanoma 102%
active: UACC-257 melanoma -3.06%

CC(=O)NCC(=O)c1ccc([N+](=O)[O-])cc1
inactive: NCI-H23 lung 95% | NCI-H226 lung 98% | NCI-H322M lung 103% | HOP-62 NSCLC 95.8% | NCI-H460 lung 104% | HOP-92 NSCLC 108% | NCI-H522 lung 109% | 786-0 renal 103% | COLO 205 colon 105% | DU-145 prostate 109% | K-562 leukemia 101% | MALME-3M melanoma 101% | MDA-MB-231 breast 97.7% | SF-268 CNS 99.1% | SF-295 CNS 106% | SF-539 CNS 109% | UACC-257 melanoma 101% | M14 melanoma 109%

O=C1c2c(O)ccc(O)c2C(=O)c2c(NCCNCCO)ccc(NCCNCCO)c21
active: NCI-H23 lung -59% and -79.5% | NCI-H226 lung -55.7% and -60.1% | NCI-H322M lung -29.2% and -9.24% | HOP-62 NSCLC -53.4% and -65.5% | NCI-H460 lung -57% and -52.8% | NCI-H522 lung -91.7% and -66.8% | A549/ATCC NSCLC -51.4% and -77.6% | 786-0 renal -15.8% and -50.5% | COLO 205 colon -69.5% and -74.4% | DU-145 prostate -36.8% and -51.3% | K-562 leukemia -5.45% and -77.6% | MALME-3M melanoma -64.6% and -88.2% | MDA-MB-231 breast -84.3% and -77.3% | RXF 393 renal -86.4% and -68.9% | SF-268 CNS -73% and -80% | SF-295 CNS -37.8% and -39.6% | SF-539 CNS -38.4% and -84% | UACC-257 melanoma -4.02% and -47.7% | M14 melanoma -79.7% and -97.7%
